# Source: PubChem BioAssay
# Rows were chosen to be rich in hits. Some 3.3% of all compounds tested hit in one or more screens of this group.
# ERb coact inh: ER-beta (human) coactivator binding inhibition | TR-FRET ER-beta LBD / SRC1-Cy5 peptide binding; receptor agonist-loaded with 1 µM estradiol | inhibition, % at 25.6 µM | actives 1.3% (n = 86,000) | AID 633;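 active = compounds whose percent inhibition of the receptor-coactivator binding signal exceeds about 50% in the single-dose screen, limit read from the data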;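 note: 0% = receptor plus peptide wells without compound and 100% = peptide-only wells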
# Smad3 inh: inhibitors of human Smad3 transcription factor binding; P84022; TR-FRET Smad3/Dy647-FoxH1 peptide binding, europium anti-His; actives 0.29% (n = 88,000); inhibition, % at 25 µM;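 active = compounds that reduce the energy-transfer binding signal between the protein and its labelled peptide by more than half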;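 note: 0% = Smad3 plus labelled peptide maximal FRET and 100% = peptide-only background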
# ERa SRC1 inh: ER-alpha (human) coactivator binding inhibition; actives 1.7% (n = 86,000); TR-FRET ER-alpha LBD / SRC-1 peptide, estradiol-bound; inhibition, % at 25.6 µM; in the data active = inhibition above about 50%;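 note: 0% = receptor plus peptide control and 100% = peptide only without receptor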
# ERa coact pot: ER-alpha (human) coactivator binding potentiation. P03372. TR-FRET ERalpha-LBD/SRC-Cy5 coactivator binding, 2 h; 100 = basal binding, no effect. coactivator binding (% of control), % at 25.6 µM. actives 1.3% (n = 86,000). AID 639; in the data active = activity above about 200%;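 note: binding measured in presence of low estradiol as agonist stimulus; 0% = peptide alone without receptor and 100% = receptor with peptide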
# FAK blocker: inhibitors of human focal adhesion kinase; AID 727; biochemical FAK kinase activity assay; inhibition, %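 (tested at 7 µM)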; actives 0.84% (n = 97,000); Q05397; in the data active = inhibition above about 19%;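 note: 0% = DMSO and 100% = reference compound high control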
# Target sequence (Q05397 whole entry, looked up): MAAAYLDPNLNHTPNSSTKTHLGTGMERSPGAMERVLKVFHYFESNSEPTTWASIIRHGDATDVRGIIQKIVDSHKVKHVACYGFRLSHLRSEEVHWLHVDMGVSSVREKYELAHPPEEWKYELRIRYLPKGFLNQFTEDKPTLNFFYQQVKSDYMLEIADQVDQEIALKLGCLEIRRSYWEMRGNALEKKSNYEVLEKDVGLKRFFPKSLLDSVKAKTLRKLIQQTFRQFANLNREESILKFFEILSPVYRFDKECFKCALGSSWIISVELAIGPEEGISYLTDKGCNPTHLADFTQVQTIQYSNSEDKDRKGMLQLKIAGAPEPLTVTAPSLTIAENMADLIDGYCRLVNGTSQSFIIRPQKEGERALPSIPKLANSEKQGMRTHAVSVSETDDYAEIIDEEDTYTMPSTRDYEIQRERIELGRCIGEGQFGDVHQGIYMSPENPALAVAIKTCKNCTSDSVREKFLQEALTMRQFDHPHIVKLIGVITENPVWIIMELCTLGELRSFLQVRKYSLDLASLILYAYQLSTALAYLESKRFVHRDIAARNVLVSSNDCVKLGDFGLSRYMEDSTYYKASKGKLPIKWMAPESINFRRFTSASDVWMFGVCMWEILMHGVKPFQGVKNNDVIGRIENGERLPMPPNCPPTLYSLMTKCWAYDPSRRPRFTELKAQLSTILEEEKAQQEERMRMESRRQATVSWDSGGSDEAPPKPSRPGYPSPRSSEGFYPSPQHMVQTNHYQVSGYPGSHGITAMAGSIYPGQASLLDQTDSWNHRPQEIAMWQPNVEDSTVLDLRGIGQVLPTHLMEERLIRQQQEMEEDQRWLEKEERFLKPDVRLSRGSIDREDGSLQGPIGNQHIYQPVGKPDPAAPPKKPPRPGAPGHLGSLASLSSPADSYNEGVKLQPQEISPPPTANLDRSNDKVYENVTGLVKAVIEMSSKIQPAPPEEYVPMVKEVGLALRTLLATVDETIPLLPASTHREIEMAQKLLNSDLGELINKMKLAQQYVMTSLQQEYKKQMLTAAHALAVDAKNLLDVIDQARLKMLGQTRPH
# * hit, by the source's call; nt = no result shown; [ ] = another dose, or the depositor's remark.
SMILES,ERb coact inh,Smad3 inh,ERa SRC1 inh,ERa coact pot,FAK blocker
Cn1c(SCC(=O)N2CCOCC2)nc2cccnc21,22,-4,19,435*[fluorescence artefact?],1
O=C1C[C@H]2C(=O)[C@@H]1[C@@H](C(=O)O)[C@H]2C(=O)O,nt,-8,nt,nt,nt
c1ccc(-c2nc(N3CCN(c4ccccc4)CC3)nc(-n3ccnc3)n2)cc1,29,3,83*[fluorescence artefact?],185,4
O=C(Nc1cc(Cl)ccc1Cl)c1ccc(OC(=O)c2ccco2)cc1,-5,-2,-2,105,1
NCCNS(=O)(=O)c1ccc(N)cc1,nt,4,nt,nt,nt
O=c1c2ccccc2nc2n1CC/C2=C/N1CCN(c2cccc(C(F)(F)F)c2)CC1,100*[fluorescence artefact?],-9,70*[fluorescence artefact?],59,0
c1cncc(-c2nc(Oc3ccc(-c4nnco4)cc3)c3c4c(sc3n2)CCCC4)c1,5,-5,18,258*[fluorescence artefact?],nt
CCNC(=O)CC1C(=O)N(c2ccccc2)C(=O)N1CCc1ccc(OC)cc1 (stereo not given),-12,-13,-16,162,-4
CC(=O)N(CCC(c1ccccc1)c1ccco1)Cc1cccs1 (stereo not given),-4,-14,-6,74,-5
Nc1ccccc1CCCC(=O)O,nt,7,nt,nt,nt
Cc1sc(NC(=O)CSc2nnc(COc3ccc(Cl)cc3)n2C)c(C#N)c1C,42,6,41,317*[fluorescence artefact?],-1
O=c1oc2cc(N=Cc3ccc4c(c3)OCO4)ccc2c2ccccc12,nt,-1,nt,nt,nt
CCn1c(=O)c2cc(C(=O)Nc3cc(C)on3)sc2c2ccccc21,44,31,54*[fluorescence artefact?],141,-8
COC(=O)c1oc2ccc(Br)cc2c1NC(=O)CCCN1C(=O)c2ccccc2C1=O,26,-32,52*,131,nt
NCC[C@H](N)C(=O)O,nt,-13,nt,nt,nt
N=C(N)c1ccc(/C=C/c2ccc(C(=N)N)cc2)cc1,nt,-2,nt,nt,nt
O=C(Cc1cc(=O)[nH]c(=O)[nH]1)N1CCC(Cc2ccccc2)CC1,-5,2,-11,99,3
Cc1nnc(Oc2ccccc2F)c2ccccc12,26,3,51*,128,11
CCOC(=O)C1=C(C)OC(N)=C(C#N)C1c1cc2cc(C)ccc2nc1N1CCCCC1 (stereo not given),32,7,14,318*[fluorescence artefact?],-1
Cc1ccc(SCC(=O)Nc2ccc(-c3nnc(-c4ccco4)o3)cc2)cc1,nt,nt,nt,nt,12
Cc1cccn2c(=O)c3cc(C(=O)NCc4ccco4)c(=N)n(C(C)C)c3nc12,13,8,3,89,0
CC(=O)C1=C(C)NC(SCSc2ccccc2)=C(C#N)C1c1cccnc1 (stereo not given),4,0,4,88,0
CCC(C)C(=O)Nc1cc(C(=O)OC)cc(C(=O)OC)c1 (stereo not given),4,0,-1,101,-5
Cc1ccc(S(=O)(=O)N2CCC(C(=O)N[C@H](C(=O)NC3CCS(=O)(=O)C3)C(C)C)CC2)cc1 (stereo not given in full),nt,nt,nt,nt,-6
Cc1ccc(C)n1-c1ccc(C(=O)NCC2CCCO2)cc1 (stereo not given),7,2,-6,99,7
SMILES,ERb coact inh,Smad3 inh,ERa SRC1 inh,ERa coact pot,FAK blocker
CCOC(=O)c1sc2nc(CSc3nc4ccccc4n3CC)[nH]c(=O)c2c1C,38,-1,54*[fluorescence artefact?],75,10
CCc1ccc2nc(SCC(=O)N3CC(=O)Nc4ccccc43)c(C#N)cc2c1,-13,22,5,360*,0
COc1ccccc1Cn1c(=O)c2ccccc2n2c(Sc3ncnc4sccc34)nnc12,24,4,0,259*[fluorescence artefact?],-7
CN(C)C[C@H]1CCC2=C(C1=O)C(c1ccc(Cl)c(Cl)c1)C1=C(CC[C@H](CN(C)C)C1=O)O2,nt,6,nt,nt,nt
O=C(NCc1cccnc1)c1ccc(CN2CCc3ccccc3C2)cc1,-2,8,-5,105,1
O=C(O)C[C@@H](C(=O)O)C1c2ccccc2-c2ccccc21,nt,7,nt,nt,nt
C[C@@]12CC[C@H]3c4ccc(O)cc4CC[C@@H]3[C@H]1CC[C@H]2OP(=O)(O)O,nt,16,nt,nt,nt
CCc1ccc2nc(SCC(=O)N3CCCCC3)c(C#N)cc2c1,-7,2,-8,95,9
CSc1ccccc1NC(=O)c1cnccn1,43,6,56*[fluorescence artefact?],64,-5
CCn1c(SCC(=O)c2ccc(O)c(O)c2)nnc1-c1ccccc1OC,54*,10,22,78,-1
O=C(O)C(O)c1ccco1 (stereo not given),58*[fluorescence artefact?],21,54*,132,nt
C=CCSc1nc(N)c(C#N)c(-c2ccccc2)c1C#N,30,2,19,238*[fluorescence artefact?],-13
CC(=O)Nc1nonc1-c1nc2ccccc2n1CC1CC1,4,-14,1,90,3
Cc1ccc(C2SCC(=O)N2Cc2cn3ccsc3n2)o1 (stereo not given),4,64*[fluorescence artefact?],-3,89,-6
Cc1cc(=O)[nH]c(SCC(=O)NCCc2ccccc2)n1,7,96*,5,82,3
Nc1ncnc2nn([C@H]3O[C@@H](CO)[C@H](O)[C@H]3O)nc12,nt,-4,nt,nt,nt
C=CCn1c(=O)c(C(=O)Nc2nnc(C)s2)c(O)c2ccccc21,1,36,1,98,nt
CCOC(=O)c1cccc(NS(=O)(=O)c2ccc(NC(C)=O)cc2)c1,-2,20,-1,89,2
c1cncc(-c2nn[nH]n2)c1,63*[fluorescence artefact?],-1,4,97,1
O=C(CCC1N=C2c3ccccc3N=C(SCc3cccc(Cl)c3)N2C1=O)NCc1ccco1 (stereo not given),23,5,39,257*[fluorescence artefact?],5
Cc1cc(C)cc(N(CC(=O)O)S(=O)(=O)c2c(C)noc2C)c1,-2,9,-9,105,-2
CC(C)(C)NC[C@@H](O)c1ccc(O)c(CO)n1,nt,14,nt,nt,nt
O=C(COc1ccccc1)Nc1nc(-c2ccc(S(=O)(=O)N3CCOCC3)cc2)cs1,21,12,19,328*[fluorescence artefact?],-1
O=C(NCc1ccco1)c1ccc2c(=O)n(Cc3ccco3)c(SCC(=O)N3CCCC3)nc2c1,8,-1,15,193,9
CN1CCN(C(=O)C2CCC(CNS(=O)(=O)c3cccc4cccnc34)CC2)CC1 (stereo not given),-8,5,-8,114,1
SMILES,ERb coact inh,Smad3 inh,ERa SRC1 inh,ERa coact pot,FAK blocker
CCN(CC)CCOC(=O)c1c(C)n(C)c2ccc(OC)cc12,nt,nt,nt,nt,-1
CCOC(=O)c1c(NC(C)=O)sc2c(O)c(CN3CCN(CC)CC3)ccc12,44,14,54*[fluorescence artefact?],200,3
Fc1cccc(Cl)c1/C=N/N=C1c2ccccc2-c2ccccc21,nt,59*,nt,nt,nt
CCOC(=O)C(C)Oc1cccc2c(=O)n(CC(=O)Nc3ccc4c(c3)OCCO4)ccc12 (stereo not given),28,-20,24,324*,1
CCN(CC)C(=O)C1CCCN(C(=O)Nc2ccc(NC(=O)N3CCCC(C(=O)N(CC)CC)C3)cc2)C1 (stereo not given),-10,4,-4,90,-2
COc1ccccc1N1CSC2=C(C#N)C(c3ccc(SC)cc3)CC(=O)N2C1 (stereo not given),61*[fluorescence artefact?],7,64*[fluorescence artefact?],45,-1
O=C(NCc1ccco1)c1ccc(=O)[nH]n1,67*[fluorescence artefact?],6,45,53,2
Cc1nc(C)c2c(=O)cc(-c3ccccc3)[nH]c2n1,-23,-4,-21,117,1
O=C(N/N=C/c1cccc(Oc2ccccc2)c1)c1ccccc1Br,nt,nt,nt,nt,4
